Assay results taken from PMC5540273 (PLoS ONE, 2017).

test system: T1, p38-gamma; conditions: concentration: 1 μM, replicates: in singlicate; n = 1
T1 construct: gene MAPK12
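Further: KINOMEscan kinase panel screen.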

SMILES | %Inh [%]
CCn1c(-c2nonc2N)nc2ccccc21 [SB-693162/GW549034] | 10
Nc1n[nH]c2nnc(-c3ccccc3)c(-c3ccccc3)c12 [GW554060] | 0
O=C(Nc1ccc2c(c1)OCO2)NC1CCN(c2ccnc(NCc3ccc(F)cc3)n2)CC1 [GSK1379859] | 0
COc1cc2ncn(-c3cc(OCc4ccncc4Br)c(C(N)=O)s3)c2cc1OC [GW854278] | 10
COc1cccc(-n2cnc3c(N)ncnc32)c1 [SKF-97416] | 52
COc1cccc(C2=C(Nc3cccc(C(=O)O)c3)C(=O)NC2=O)c1 [SB-390770] | 0
O=C(Nc1n[nH]c2nc(-c3ccccc3)c(Br)cc12)C1CC1 [SB-708998] | 26
COc1ccc(Nc2nccc(N3CCC(NS(=O)(=O)c4ccc(NC(C)=O)cc4)C3)n2)cc1 (centres unmarked) [GSK1379729] | 17
Cl.NS(=O)(=O)c1cccc(Nc2cc(-c3ccc(F)cc3)n[nH]2)c1 [GW824645] | 0
COc1cc2ncn(-c3cc(OCc4ccc(S(C)(=O)=O)cc4)c(C(N)=O)s3)c2cc1OC [GW869979] | 24
Nc1nc(-c2ccccc2F)c(-c2ccnc3ccccc23)s1 [GW560459] | 0
CN1C(=O)C(Nc2cc(Cl)c(O)c(Cl)c2)=C(c2ccc(Cl)cc2)C1=O [SB-404321] | 23
Nc1n[nH]c2ncc(-c3ccccc3)cc12 [SB-517081] | 31
COc1cc(Nc2ccnc3ccc(C(F)(F)F)cc23)cc(OC)c1OC [GW577382] | 0
